Shown are actives, neighbours in structure and some others; about 4% of the full set was active somewhere.
TWEAK-Fn14 inh – inhibitors of TWEAK-Fn14 signaling, primary screen, luciferase reporter cells, uHTS; inhibition, % at 10 µM; 2% of 360,000 active; TWEAK-stimulated Fn14 reporter cells, luciferase luminescence, 8 h; AID 1159606, 2016; in the data active = inhibition above about 50%
KKLEB cytotox – cytotoxicity in KKLEB CF airway cells, primary screen, cytotoxicity control for CF NF-kB inhibitor project, cell-based, uHTS, fluorescence assay plates; KKLEB CF airway cells viability, ATPlite luminescence, overnight; hits give low values; cells stimulated with P. aeruginosa culture filtrate; activity change (cytotoxicity), % at 5 µM; 0.36% of 360,000 active;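 active = corrected activity change at or below -50% at 5 µM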
CF NFkB inh – inhibitors of PAF-induced NF-kB signaling, primary screen, cell-based, GFP fluorescence, uHTS; KKLEB NF-kB-GFP reporter, GFP fluorescence overnight; inhibition, % at 5 µM; 0.86% of 360,000 active;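 active = at least 50% inhibition at 5 µM, scaled per plate between neutral and stimulator controls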;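 note: PAF is a Pseudomonas aeruginosa culture filtrate used as stimulus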
Peg3 prom inh-1 – Peg3 promoter-driven luciferase inhibitors, primary screen, cell-based, HeLa, luciferase luminescence; HeLa PEG-Prom luciferase reporter, overnight; inhibition, % at 20 µM; AID 588405, 2011; 1.7% of 360,000 active;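 active = inhibition of at least 50% at 20 µM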
TROY signal inh – inhibitors of TROY-driven NF-kB signaling, primary screen, Q293 LMP1-TROYcd cells, NF-kB luciferase, uHTS | Q293 LMP1-TROYcd NF-kB luciferase reporter, 4 h | inhibition, % at 10 µM | 0.98% of 360,000 active;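 active = compounds whose plate-normalised and pattern-corrected inhibition of the luciferase reporter signal at the single screening dose is 50% or more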
HIF-2a block – HIF-2a reporter inhibitors, primary screen, luminescence, 786-0 RCC cells. 786-0 RCC cells HIF-2a reporter, luciferase luminescence, overnight. inhibition, % at 18.8 µM. 0.72% of 360,000 active;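 active = inhibition of the luminescence signal of 40% or more relative to plate controls, in a single-dose primary screen at 18.75 µM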
Peg3 prom inh-2 – Peg3 promoter reporter inhibitors, retest, confirmation, cell-based, HeLa, luciferase reporter, single concentration | HeLa PEG-Prom luciferase reporter, luminescence, overnight | shares compounds with Peg3 prom inh-1 | 84% of 1,300 active | AID 602417, 2012 | inhibition, % at 20 µM;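 active = at 20 µM dose, 40% or more inhibition averaged across four replicates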
CF NFkB inh conf – inhibitors of PAF-induced NF-kB signaling, retest, confirmation, cell-based, GFP fluorescence, single concentration; inhibition, % at 5 µM; 64% of 1,300 active; shares compounds with CF NFkB inh; KKLEB CF airway cells, overnight; AID 602472, 2012; in the data active = inhibition above about 40%;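 note: stimulus PAF is a Pseudomonas aeruginosa filtrate and not platelet activating factor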
Mdm2-MdmX confirm – retested Mdm2-MdmX interaction blockers, confirmation, cell-based, luminescence, single concentration, set 2 | SaOS-2 split-luciferase Mdm2/MdmX complementation | AID 504601, 2011 | shares compounds with HIF-2a block | inhibition, % at 8 µM | 99% of 740 active;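 active = mean inhibition of the luminescence signal across two replicates at or above 26 percent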
Target sequence (O15151 whole entry, looked up): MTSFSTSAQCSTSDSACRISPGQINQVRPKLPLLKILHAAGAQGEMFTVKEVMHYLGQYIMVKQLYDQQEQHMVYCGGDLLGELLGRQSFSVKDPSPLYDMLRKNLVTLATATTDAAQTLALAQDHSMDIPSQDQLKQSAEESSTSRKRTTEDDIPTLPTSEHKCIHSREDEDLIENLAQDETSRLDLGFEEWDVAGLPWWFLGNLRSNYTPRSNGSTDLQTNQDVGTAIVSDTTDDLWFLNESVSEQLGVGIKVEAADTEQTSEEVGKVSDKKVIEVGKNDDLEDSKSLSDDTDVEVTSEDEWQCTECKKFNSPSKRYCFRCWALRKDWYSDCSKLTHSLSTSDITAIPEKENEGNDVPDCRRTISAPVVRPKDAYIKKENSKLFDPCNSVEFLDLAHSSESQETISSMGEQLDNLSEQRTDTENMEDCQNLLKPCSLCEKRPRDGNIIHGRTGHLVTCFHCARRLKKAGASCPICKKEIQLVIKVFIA
Target sequence (Q00987 whole entry, looked up): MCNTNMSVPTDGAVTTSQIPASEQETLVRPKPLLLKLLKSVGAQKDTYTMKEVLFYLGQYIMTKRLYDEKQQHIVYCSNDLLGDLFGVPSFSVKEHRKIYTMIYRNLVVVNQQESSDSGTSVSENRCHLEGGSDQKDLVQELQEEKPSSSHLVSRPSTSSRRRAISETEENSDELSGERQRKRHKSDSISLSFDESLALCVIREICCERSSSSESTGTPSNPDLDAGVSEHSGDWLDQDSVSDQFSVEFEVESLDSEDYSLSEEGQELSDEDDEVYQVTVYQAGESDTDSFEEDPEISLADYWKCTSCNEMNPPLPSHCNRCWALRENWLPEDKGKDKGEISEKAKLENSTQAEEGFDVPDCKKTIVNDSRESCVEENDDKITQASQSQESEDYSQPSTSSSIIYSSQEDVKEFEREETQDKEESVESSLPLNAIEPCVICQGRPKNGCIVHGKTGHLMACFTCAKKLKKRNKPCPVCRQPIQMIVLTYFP
HIF-2a inh conf – HIF-2a reporter inhibitor retest, confirmation, luminescence, 786-0 RCC cells. shares compounds with HIF-2a block. HIF-2a luciferase reporter luminescence, overnight. inhibition, % at 18.8 µM. 56% of 1,800 active. AID 651580, 2012;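 active = mean inhibition across four replicates of at least 40 percent at the single tested concentration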
HIF-1a cs – HIF-1a luciferase reporter signal reduction – MiaPaCa-2 cells, single concentration, counter-screen for HIF-2a inhibitor project, confirmation; inhibition, % at 18.8 µM; 72% of 1,800 active; shares compounds with HIF-2a block; MiaPaCa-2 HIF-1a luciferase reporter, desferoxamine, overnight;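 active = mean inhibition of the reporter signal across four replicates at the single tested dose of 50% or more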
Of the large screens only hits and unclear results are named; the others gave an inactive call (follow-up assays come after a bar, where shown).

NP(=O)(OCCCc1ccccc1)Oc1ccc(Cl)cc1 (stereo not given)	none
Cc1cccc(N2C(=O)NC(=O)/C(=C\c3cnc(-c4ccccc4)nc3)C2=O)c1	none
O=Cc1cn(Cc2ccc([N+](=O)[O-])cc2)c2ccccc12	Peg3 prom inh-1 91 | Peg3 prom inh-2 80
CC1=CC2/C=C(\C)CCC(O)C(O)/C=C/C(=O)C23C(=O)NC(CC(C)C)C3C1C (stereo not given)	TWEAK-Fn14 inh 93.1, KKLEB cytotox -64.3, CF NFkB inh 92.2, Peg3 prom inh-1 107.8, TROY signal inh 60.5, HIF-2a block 92.5 | Peg3 prom inh-2 98.0 | Mdm2-MdmX confirm 103.0 | HIF-2a inh conf 99.2 | HIF-1a cs 102.0
Cc1ccc(C2N(c3ccccn3)C(=O)C3CCCN32)o1 (stereo not given)	none
Cc1ccc(N2C(=O)CC(=O)NC2=O)c(C)c1	none
COc1ccc(C(c2nnnn2-c2c(C)cccc2C)N2CCC(n3c(=O)[nH]c4ccccc43)CC2)cc1 (stereo not given)	CF NFkB inh 60, Peg3 prom inh-1 59 | Peg3 prom inh-2 48 | CF NFkB inh conf inactive
C=C1C(=O)OC2CC3(C)OC3CCC(C)=CC(OC(C)=O)C12 (stereo not given)	TWEAK-Fn14 inh 76, CF NFkB inh 91, Peg3 prom inh-1 95, TROY signal inh 52 | CF NFkB inh conf 89
COC(=O)C1=C(c2ccc(C(C)=O)cc2)C[C@@H]2CC[C@H]1N2C(=O)N1CCC(O)CC1	none
COc1ccc(CNCCc2c(C)[nH]c3ccc(OC(F)(F)F)cc23)c(OC)c1	Peg3 prom inh-1 99 | Peg3 prom inh-2 99
Cc1c(C=O)c2ccccc2n1Cc1ccc(F)cc1	none
Cc1[nH]c2ccc(OC(F)(F)F)cc2c1CCNCc1cccc([N+](=O)[O-])c1	Peg3 prom inh-1 81.5 | Peg3 prom inh-2 58.0
CCCNC(=O)Cn1cnc2sc(C(=O)N3CCC4(CC3)OCCO4)c(C)c2c1=O	none
O=C1NCN(c2ccccc2)C12CCN(C(c1cccs1)c1nnnn1Cc1ccccc1)CC2 (stereo not given)	Peg3 prom inh-1 50.0 | Peg3 prom inh-2 40.5
CCN(CC)C(=O)c1ccc(NC(=O)c2cccc(C(F)(F)F)c2)cc1	none
O=[N+]([O-])c1c(Cl)c(Cl)c(Cl)c(Cl)c1Cl	none
C[C@]12CCC(=O)C=C1CC[C@@H]1C2[C@H](O)C[C@]2(C)C(=O)CCC12 (stereo not given in full)	none
C=Cc1cc(OC)c2c(c1)c(=O)oc1c2cc(OC)c2c(O)ccc(C3OC(C)C(O)C(C)(O)C3O)c21 (stereo not given)	TWEAK-Fn14 inh 91, CF NFkB inh 79, Peg3 prom inh-1 106, HIF-2a block 52 | Peg3 prom inh-2 98
O=[N+]([O-])c1ccc(C[n+]2c(-c3ccccc3)cc(-c3ccccc3)cc2-c2ccccc2)cc1	none
COc1ccc(CC2C(=O)NC(C)C(=O)N(C)C3C(=O)N(C)C(Cc4ccc(O)c(c4)Oc4ccc(cc4)C3O)C(=O)NC(C)C(=O)NC(C)C(=O)N2C)cc1 (stereo not given)	TWEAK-Fn14 inh 102, CF NFkB inh 82, Peg3 prom inh-1 96, TROY signal inh 87, HIF-2a block 87 | Peg3 prom inh-2 98
NC(=Nc1ccccc1)NN=Cc1c[nH]c2ccccc12	CF NFkB inh 67 | CF NFkB inh conf 55
C=CCN1C(=O)/C(=C/c2ccc(Br)s2)C(=O)NC1=S	none
COc1cc(C2c3cc4c(cc3CC3COC(=O)C32)OCO4)cc(OC)c1O (stereo not given)	CF NFkB inh 54 | CF NFkB inh conf 71
Oc1ccc(Br)cc1CN1CCN(c2ccccc2)CC1	CF NFkB inh 62 | CF NFkB inh conf inactive
CC(=O)OC(C)(C)/C=C/C(=O)C(C)(O)C1[C@H](O)C[C@@]2(C)C3CC=C4C(CC[C@@H](O)C4(C)C)[C@]3(CO)C(=O)C[C@]12C (stereo not given in full)	KKLEB cytotox -92.1, CF NFkB inh 91.3, Peg3 prom inh-1 83.8, TROY signal inh 61.0, HIF-2a block 72.3 | Peg3 prom inh-2 86.6 | HIF-2a inh conf 73.3 | HIF-1a cs 104.7
C[C@@H]1O[C@@H](O[C@@H]2C=C3CCC4C(CC[C@]5(C)[C@@H](c6ccc(=O)oc6)CC[C@]45O)[C@@]3(C)CC2)[C@H](O)[C@H](O)[C@H]1O (stereo not given in full)	TWEAK-Fn14 inh 82.5, KKLEB cytotox -62.2, CF NFkB inh 87.9, Peg3 prom inh-1 94.7, HIF-2a block 90.4 | Peg3 prom inh-2 96.9 | Mdm2-MdmX confirm 86.6 | HIF-2a inh conf 43.3 | HIF-1a cs 105.4
Cc1ccc(C)c(NP(=O)(Oc2ccccc2)Oc2ccccc2)c1	KKLEB cytotox -67.4, CF NFkB inh 97.0, Peg3 prom inh-1 63.0 | Peg3 prom inh-2 66.8
O=C(Nc1cccc(Cl)c1)N1C[C@H]2C[C@@H](C1)c1cccc(=O)n1C2	none
COc1cc2nc(CN3CC=C(c4ccccc4)CC3)[nH]c(=O)c2cc1OC	CF NFkB inh 68.9, Peg3 prom inh-1 102.0 | Peg3 prom inh-2 93.6
Cc1ccc(S(=O)(=O)c2nc(-c3ccccc3Cl)oc2N(C)C2CCN(C)CC2)cc1	Peg3 prom inh-1 64 | Peg3 prom inh-2 78
CC1=CC(O)C(O)C2(C)C1CC1OC(=O)CC3C(C)C(O)C(=O)C2C13CO (stereo not given)	Peg3 prom inh-1 91, HIF-2a block 46 | Peg3 prom inh-2 inactive | HIF-2a inh conf inactive | HIF-1a cs inactive
